“And” between values parts separate entries of the source, which are not always exact repeats. Equal values may be shown once. Where a structure was tested more than once in an assay, its records may differ in their call. The source made the active and inactive calls.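 The calls were made as follows, unless noted: active = compounds lowering colon cancer cell viability after pretreatment blocking the GSK3B kinase; inactive = the rest.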
What was measured:
[1] = liver-stage malaria parasite growth inhibition, primary screen, cell-based, HepG2, luciferase luminescence, HepG2 viability (AID 624349; in the data active = parasite load remaining mostly below about 12%, no sharp cut-off; inactive = mostly above about 10%;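 also: 100% = mean of DMSO negative control wells on the same plate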); details: P. berghei liver stage in HepG2, luciferase luminescence, concentration not given here; parasite load remaining: stronger effect = lower value; viability: measured here: HepG2 viability without parasites
[2] = stimulators of nuclear beta-catenin in C2C12, primary screen, imaging, WNT3A-conditioned medium, mouse C2C12, NPC library (AID 1117326; in the data active = nuclear beta-catenin stimulation mostly above about 4.2%, no sharp cut-off; inactive = mostly below about 10%); details: stronger effect = higher value
[3] = stimulators of insulin release from INS-1E, primary screen, cell-based, 5 mM glucose, NPC library (AID 1117329;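 active = compound raises insulin release from rat beta cells at 5 mM glucose, no numeric limit stated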); details: rat INS-1E insulin secretion, at 10 µM, stronger effect = higher value
[4] = growth inhibition of GSK3B-pretreated HCT116 cells – cell-based, CellTiter-Glo, 0.2 to 20 µM (AID 1117336); details: HCT116 viability after GSK3B inhibitor, at 20 µM, stronger effect = higher value
[5] = inhibition of endothelial tube formation, primary screen, imaging, VEGF stimulated, CD31 staining, tube area, NPC library (AID 1117340;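 active = compound that reduces growth-factor-driven endothelial tube area in a mixed cell culture, no cutoff stated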); details: VEGF-stimulated ADSC/ECFC co-culture, at 10 µM, stronger effect = higher value
[6] = glucagon-like peptide 1 release enhancers, primary assay, NCI-H716 cell line, NPC library (AID 1117341;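 active = compound raises GLP1 secretion from the human gut endocrine cells, with no numeric limit stated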); details: NCI-H716 cells, at 10 µM, stronger effect = higher value
[7] = HCT116 colon cancer cell growth inhibition, primary screen, CellTiter-Glo luminescence, NPC library (AID 1117342;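 active = compounds that lower survival of HCT116 colon cancer cells in the luminescence readout, no numeric limit stated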); details: at 20 µM (top of the series)
[8] = CellTiter-Glo luminescent readout of SW480 viability loss, NPC library primary (AID 1117343;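 active = compounds that lower viability of the colon cancer cells in the luminescence readout, with no numeric limit stated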); details: CellTiter-Glo luminescence; at 20 µM (top of the series)
[9] = decreased DLD-1 cellular survival, CellTiter-Glo luminescent readout, NPC compound collection, primary HTS (AID 1117346;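 active = compounds that lower survival of DLD-1 colon cancer cells in the luminescence readout, no cutoff given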); details: DLD-1 viability, CellTiter-Glo luminescence; at 20 µM (top of the series)
[10] = differential killing of epithelial or mesenchymal cells, primary screen, imaging, PC-3E GFP, TEM4-18 mCherry, co-culture (AID 1345086;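 active = compounds killing one labelled cell type while sparing the other, by normalised counts and ratio limits, not self-fluorescent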;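 as to all read-outs here: cells exposed to compound for 72 h before imaging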;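 as to red/green cell ratio (normalised): normalised mesenchymal count divided by normalised epithelial count so high means epithelial killing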); details: imaging cell counts, at 1 µM; for red/green cell ratio (normalised): actives lie on both sides, counts scaled to control wells, 1 = unselective
[11] = sensitizers of A549 cells to miR-34 induction, primary screen, imaging, A549 dox-inducible miR-34, nuclei and caspase counts (AID 1347080;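 active = compounds whose cell count with miR-34 switched on is under 0.7 times the count with it off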); details: A549 miR-34 inducible, Hoechst nuclei count, 48 h
[12] = target: NAD(+) hydrolase SARM1 (Homo sapiens) (UniProt Q6SZW1); experiment: SARM1 TIR NADase inhibitors, cell lysate, NAD-Glo luminescence (AID 1508614;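 active = compound whose remaining NAD level is above about 45 nM, limit read from the data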;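 also: higher remaining NAD means stronger inhibition of SARM1 NADase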); details: SAM-TIR HEK293T lysate NADase, at 1 µM, stronger effect = higher value
Sequence of NAD(+) hydrolase SARM1 (Homo sapiens) (Q6SZW1 whole entry, looked up, the tested form may be a part): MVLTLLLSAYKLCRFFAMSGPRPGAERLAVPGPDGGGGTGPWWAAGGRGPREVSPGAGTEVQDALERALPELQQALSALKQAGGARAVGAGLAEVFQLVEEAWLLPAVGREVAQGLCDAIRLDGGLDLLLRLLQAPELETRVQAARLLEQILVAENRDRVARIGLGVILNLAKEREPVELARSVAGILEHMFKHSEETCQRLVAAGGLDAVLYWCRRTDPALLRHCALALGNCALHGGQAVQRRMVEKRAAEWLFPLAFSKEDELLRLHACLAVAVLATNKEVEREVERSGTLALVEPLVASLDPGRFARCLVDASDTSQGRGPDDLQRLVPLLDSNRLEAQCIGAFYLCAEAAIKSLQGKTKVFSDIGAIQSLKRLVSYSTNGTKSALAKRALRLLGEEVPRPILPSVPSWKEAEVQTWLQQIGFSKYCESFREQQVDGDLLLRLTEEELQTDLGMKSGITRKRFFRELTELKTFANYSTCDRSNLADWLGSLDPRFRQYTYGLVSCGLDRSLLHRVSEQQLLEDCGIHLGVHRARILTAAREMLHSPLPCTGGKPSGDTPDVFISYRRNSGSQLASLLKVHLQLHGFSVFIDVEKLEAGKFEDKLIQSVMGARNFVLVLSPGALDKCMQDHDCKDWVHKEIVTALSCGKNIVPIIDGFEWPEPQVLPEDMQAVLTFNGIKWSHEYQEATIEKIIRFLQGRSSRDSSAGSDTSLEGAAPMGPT

[13] = target: Mitogen-activated protein kinase 7 (Homo sapiens) (UniProt Q13164); experiment: ERK5 transactivation activators in reporter cells, primary screen, cell-based, HTS (AID 1508626;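 active = luciferase signal above three times the same-plate solvent-only control wells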;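 also: luciferase driven by Gal4-ERK5 fusion binding five Gal4 sites before minimal TATA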); details: HeLa Gal4-ERK5 transactivation, 18 h, at 5 µM, stronger effect = higher value
Sequence of Mitogen-activated protein kinase 7 (Homo sapiens) (Q13164 whole entry, looked up, the tested form may be a part): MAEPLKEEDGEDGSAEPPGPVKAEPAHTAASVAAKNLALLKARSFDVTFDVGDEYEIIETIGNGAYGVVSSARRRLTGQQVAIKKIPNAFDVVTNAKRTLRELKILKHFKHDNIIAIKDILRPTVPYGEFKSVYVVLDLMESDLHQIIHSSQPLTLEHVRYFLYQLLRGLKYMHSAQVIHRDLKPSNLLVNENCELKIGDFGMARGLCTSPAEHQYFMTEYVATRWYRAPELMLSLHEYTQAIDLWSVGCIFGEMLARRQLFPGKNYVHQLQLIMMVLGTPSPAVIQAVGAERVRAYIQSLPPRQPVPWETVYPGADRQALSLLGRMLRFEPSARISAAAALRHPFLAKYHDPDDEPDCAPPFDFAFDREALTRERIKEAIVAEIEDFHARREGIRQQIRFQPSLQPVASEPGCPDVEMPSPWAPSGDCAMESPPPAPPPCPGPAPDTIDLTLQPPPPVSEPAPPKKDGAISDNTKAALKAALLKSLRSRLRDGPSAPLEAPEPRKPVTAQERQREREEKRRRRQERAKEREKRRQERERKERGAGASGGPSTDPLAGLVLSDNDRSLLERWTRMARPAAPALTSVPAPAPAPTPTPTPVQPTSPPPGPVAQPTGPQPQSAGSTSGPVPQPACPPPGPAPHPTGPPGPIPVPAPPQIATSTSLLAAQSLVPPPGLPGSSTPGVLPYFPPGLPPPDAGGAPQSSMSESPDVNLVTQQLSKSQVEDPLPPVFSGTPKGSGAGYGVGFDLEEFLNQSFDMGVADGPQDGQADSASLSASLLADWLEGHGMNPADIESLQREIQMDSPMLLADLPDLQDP

[14] = Cy5 fluorescence interference with SSB-bound oligo, artefact control for HCV NS3 helicase inhibitor project, biochemical, NIH Clinical Collection, E. coli SSB (AID 743268; call rule not given here)
[15] = system: Hepatitis C virus NS3 helicase; experiment: HCV NS3 helicase inhibitors, primary screen, biochemical, fluorescence polarization, NIH Clinical Collection (AID 743270; call rule not given here); details: NS3 helicase binding to Cy5-dT15 DNA, stronger effect = higher value, concentration not given here
[16] = target: Single-stranded DNA-binding protein (Escherichia coli (strain K12)) (UniProt P0AGE0); experiment: E. coli SSB displacement from DNA, counter-screen for HCV NS3 helicase inhibitor project, biochemical, fluorescence polarization, NIH Clinical Collection (AID 743271; in the data active = inhibition above about 28%); details: stronger effect = higher value, concentration not given here
[17] = fluorescence interference in NS3h assay format, artefact control for HCV NS3 helicase inhibitor project, biochemical, NIH Clinical Collection (AID 743272; call rule not given here;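 also: HCV NS3 helicase with a Cy5 labelled single stranded DNA probe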); details: fluorescence interference counterscreen, stronger effect = lower value
[18] = target: 6-phosphogluconate dehydrogenase, decarboxylating (Homo sapiens) (UniProt P52209); experiment: 6PGD enzyme inhibitors, primary screen, biochemical, human, recombinant enzyme, NADPH absorbance (AID 1159550;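 active = at least 20% inhibition of 6-phosphogluconate dehydrogenase activity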); details: recombinant 6PGD, NADPH absorbance 341 nm; at 10 µM; stronger effect = higher value
Sequence of 6-phosphogluconate dehydrogenase, decarboxylating (Homo sapiens) (P52209 whole entry, looked up): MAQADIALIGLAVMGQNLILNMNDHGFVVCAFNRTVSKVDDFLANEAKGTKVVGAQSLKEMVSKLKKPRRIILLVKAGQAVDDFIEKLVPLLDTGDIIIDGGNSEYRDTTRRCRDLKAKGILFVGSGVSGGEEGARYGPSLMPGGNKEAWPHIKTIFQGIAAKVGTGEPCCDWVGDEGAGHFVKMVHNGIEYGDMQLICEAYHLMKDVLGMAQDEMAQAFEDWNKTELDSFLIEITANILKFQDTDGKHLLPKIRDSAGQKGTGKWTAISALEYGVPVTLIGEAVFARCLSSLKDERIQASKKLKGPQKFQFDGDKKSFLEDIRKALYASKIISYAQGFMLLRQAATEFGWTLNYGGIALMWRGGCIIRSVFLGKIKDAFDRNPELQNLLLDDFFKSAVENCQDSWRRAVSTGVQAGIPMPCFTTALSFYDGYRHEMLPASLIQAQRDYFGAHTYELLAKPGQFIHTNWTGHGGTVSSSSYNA

[19] = survival rescue of mitochondrial mutant cells in low glucose, primary screen, MELAS cybrids, Rieske KO mouse fibroblasts, CellTiter-Glo (AID 1508586;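 active = mean z-score across replicates of 1.96 or higher in either the MELAS or the Rieske mutant cell line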;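 also: z relative to plate mean and SD of compound and empty wells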)
F380Y = experiment: modulators of BK channel variants, profiling panel, selectivity assay, cell-based, U2OS BacMam, thallium flux, beta subunits (AID 1259406;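 active = thallium flux through the channel raised or lowered by more than 3 SD from vehicle-only wells, actives on both sides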;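 also: initial slope of Thallos dye fluorescence rise after thallium is added; log ratio against the mean of 0.3% DMSO vehicle wells on the same plate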); details: at 30 µM
[20] = measured here: epithelial PC-3E GFP cell survival
[21] = measured here: mesenchymal TEM4-18 mCherry cell survival
[22] = stronger effect = lower value, cell number ratio, induced over uninduced
[23] = measured here: relative caspase fold change +Dox/-Dox
[24] = measured here: total cells with miR-34 induction, stronger effect = lower value
[25] = measured here: total cells without miR-34 induction
[26] = MELAS cybrid survival, CellTiter-Glo 48 h, stronger effect = higher value
[27] = Rieske KO mouse fibroblast survival, CellTiter-Glo 72 h

With `C=CCCCCCCCCC(=O)O` the parasite load remaining [1] was 49.2% (inactive), the viability [1] was 96.2% and the nuclear beta-catenin stimulation ([2]; at 10 µM) was -0.1% (inactive) and -2.1% (inactive). The nuclear beta-catenin stimulation ([2]; stimulation, at 2 µM) was 0.8% and -1.5%, the insulin secretion stimulation [3] was -1.7% (inactive) and 0.4% (inactive) and the viability decrease [4] was -6.75% (inactive) and -111% (inactive). For the same molecule, the tube area decrease [5] was 3.3% (inactive) and 1.9% (inactive), the GLP1 secretion stimulation [6] was 1.3% (inactive) and -1.9% (inactive) and the inhibition of viability [7] was 0.2% (inactive) and 0.1% (inactive). The viability decrease (inhibition) [8] was 69.8% (active) and 6.3% (inactive), the viability decrease (inhibition) [9] was 14.5% (inactive) and 8% (inactive) and the red/green cell ratio (normalised) [10] was 0.93 (inactive). The normalised cell number [10, 20] was 1.02, the normalised cell number [10, 21] was 0.95 and the fold change [11, 22] was 0.879 (inactive). The fold change [11, 23] was 4.79, the cell count [11, 24] was 11700 and the cell count [11, 25] was 13300. The remaining NAD [12] was 10 nM (inactive) and the luciferase signal [13] was 20 AU (inactive).
With `C[C@@H]1CC(=O)NN=C1c1ccc(NN=C(C#N)C#N)cc1` the nuclear beta-catenin stimulation ([2]; at 10 µM) was 7.5% (inactive) and 2.8% (inactive), the nuclear beta-catenin stimulation ([2]; stimulation, at 2 µM) was 0% and -0.4% and the insulin secretion stimulation [3] was -2.9% (inactive) and -1.5% (inactive). The viability decrease [4] was -8.85% (inactive) and 2.3% (inactive), the tube area decrease [5] was 41.6% (active) and 22.4% (inactive) and the GLP1 secretion stimulation [6] was 1.1% (inactive) and -7% (inactive). The inhibition of viability [7] was -20.6% (inactive) and 6.9% (inactive), the viability decrease (inhibition) [8] was 30.7% (inactive) and -5.7% (inactive) and the viability decrease (inhibition) [9] was 12.6% (inactive) and 21.9% (inactive). The red/green cell ratio (normalised) [10] was 1.17 (inactive), the normalised cell number [10, 20] was 1.03 and the normalised cell number [10, 21] was 1.21. For the same molecule, the fold change [11, 22] was 0.967 (inactive), the fold change [11, 23] was 0.752 and the cell count [11, 24] was 8720. The cell count [11, 25] was 9020 and the remaining NAD [12] was 10 nM (inactive).
With `CC(=O)OCC(=O)[C@@]12OC(C)(C)O[C@@H]1C[C@H]1[C@@H]3C[C@H](F)C4=CC(=O)C=C[C@]4(C)[C@@]3(F)[C@@H](O)C[C@@]12C` the parasite load remaining [1] was 84.8% (inactive) and 108% (inactive), the viability [1] was 105% and 96.2% and the fluorescence ratio [14] was 1.05 (inactive). For the same molecule, the inhibition [15] was 4.09% (inactive), the inhibition [16] was -1.24% (inactive) and the fluorescence ratio [17] was 1.01 (inactive). For the same molecule, the nuclear beta-catenin stimulation ([2]; at 10 µM) was 1.1% (inactive), the nuclear beta-catenin stimulation ([2]; stimulation, at 2 µM) was 2.1% and the insulin secretion stimulation [3] was 0.2% (inactive). The viability decrease [4] was -25.9% (inactive), the tube area decrease [5] was 30.9% (inactive) and the GLP1 secretion stimulation [6] was 0.7% (inactive). For the same molecule, the inhibition of viability [7] was 20.4% (inactive), the viability decrease (inhibition) [8] was -2.3% (inactive) and the viability decrease (inhibition) [9] was -3.8% (inactive). The inhibition [18] was -0.585% (inactive), the fold change [11, 22] was 0.945 (inactive) and 0.813 (inactive) and the fold change [11, 23] was 2.11 and 1.02. The cell count [11, 24] was 7270 and 6260, the cell count [11, 25] was 7700 and 7690 and the z-score [19, 26] was 0.454 (inactive). For the same molecule, the z-score [19, 27] was 1.02, the remaining NAD [12] was 10 nM (inactive) and the luciferase signal [13] was 260 AU (active). For the same molecule, the log fold change Tl+ flux (F380Y) was 0.00343 (inactive).
In the case of `O=C1N=C(O)CN1/N=C/c1ccc(-c2ccc([N+](=O)[O-])cc2)o1`, the parasite load remaining [1] is reported as 21.2% (inactive) and 82.2% (inactive) and 9.57% (inactive), the viability [1] is reported as 47.1% and 91.4% and 102% and the nuclear beta-catenin stimulation ([2]; at 10 µM) is reported as 4.1% (inactive). For the same molecule, the nuclear beta-catenin stimulation ([2]; stimulation, at 2 µM) was 4.2%, the insulin secretion stimulation [3] was 2.6% (inactive) and the viability decrease [4] was 9.2% (inactive). The tube area decrease [5] was -8.8% (inactive), the GLP1 secretion stimulation [6] was 1.9% (inactive) and the inhibition of viability [7] was 20.3% (active). For the same molecule, the viability decrease (inhibition) [8] was -30.5% (inactive), the viability decrease (inhibition) [9] was 5% (inactive) and the inhibition [18] was 13.4% (inactive). The red/green cell ratio (normalised) [10] was 1.07 (inactive), the normalised cell number [10, 20] was 1.02 and the normalised cell number [10, 21] was 1.1. For the same molecule, the z-score [19, 26] was 0.073 (inactive), the z-score [19, 27] was 0.247 and the remaining NAD [12] was 10 nM (inactive). For the same molecule, the luciferase signal [13] was 156 AU (inactive).
